In the library only some 3.7% were active in any assay of this set; here they are far more common.
TGFb SMAD3 inh: TGF-b pathway inhibition | HepG2 CAGA-GFP TGF-b/SMAD3 reporter, GFP fluorescence, 18 h; TGF-beta stimulated, 500 pg/mL final | Potency, µM (doses to about 46.1 µM), inactives show at the top dose activity, negative = inhibition, usual class: inhibitors | 1.2% of 410,000 active; note: % is set by controls: 0 for no effect and ±100 for the full control effect; nearly all actives have a fitted effect of over 65% in size
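GFP signal (ex488/em500-530) from TGF-beta-stimulated HEPG2 CAGA-GFP cells, 500 pg/mL final, 18 h at 37 degrees C in DMEM plus 1% FBS, normalized to unstimulated and DMSO-stimulated controls.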
GLP1R inv ag: acts as inverse agonist at human GLP-1 receptor | Potency, µM (top dose mostly 38.3 µM), for inactives: at the top dose activity change, negative = inhibition, hits mostly inhibitors | AID 624417 | 1.6% of 410,000 active | HEK293 GLP-1R CRE-luciferase, luminescence, 24 h; GLP-1R form is constitutively active; note: % is set by controls: 0 for no effect and ±100 for the full control effect; nearly all actives have a fitted effect of over 55% in size
Target sequence (P43220 whole entry, looked up): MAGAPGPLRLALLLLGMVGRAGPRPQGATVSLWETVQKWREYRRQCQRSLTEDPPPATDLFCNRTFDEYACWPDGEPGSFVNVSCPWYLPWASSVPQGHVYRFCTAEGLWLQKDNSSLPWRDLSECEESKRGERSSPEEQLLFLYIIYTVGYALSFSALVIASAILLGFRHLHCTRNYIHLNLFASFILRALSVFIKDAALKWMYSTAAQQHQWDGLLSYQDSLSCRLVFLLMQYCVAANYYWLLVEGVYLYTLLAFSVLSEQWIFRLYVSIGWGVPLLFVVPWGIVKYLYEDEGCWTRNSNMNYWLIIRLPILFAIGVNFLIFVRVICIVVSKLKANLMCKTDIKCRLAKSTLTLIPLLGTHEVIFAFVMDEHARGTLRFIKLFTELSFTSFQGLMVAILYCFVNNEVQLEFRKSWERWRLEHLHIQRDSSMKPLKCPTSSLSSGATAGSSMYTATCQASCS
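Stable HEK293 clone (constitutively active GLP-1R + cAMP-response luciferase); 200 cells/uL plated, 12 h pre-culture, compound 24 hr, 37 deg C/5% CO2; detection reagent 12 min RT; luminescence.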
ATXN viability: reduces viability in counter-screen for ATXN expression inhibitors. S2 cells (HEK-293 line with an ATXN2-luciferase reporter) viability, CellTiter-Fluor protease fluorescence, 24 h. 0.49% of 400,000 active. Potency, µM (top dose mostly 56.7 µM), usual class: cytotoxic; note: nearly all actives have a fitted effect of over 40% in size
ATXN2 expr inh: ATXN2 expression inhibition. 0.72% of 360,000 active. AID 1745845. HEK-293 ATXN2-luciferase reporter, luminescence, 24 h. Potency, µM (doses to about 57 µM), without a hit: at the top dose activity change, negative = inhibition, most hits filed as inhibitors; note: % is set by controls: 0 for no effect and ±100 for the full control effect; nearly all actives have a fitted effect of over 55% in size
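ATXN2-luciferase reporter cells (luciferase flanked by upstream and downstream ATXN2 gene portions) were treated 24 h at 37 °C with compounds at up to 57 uM. SteadyGlo luminescence gave expression; GF-AFC fluorescence gave viability.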
GLP1R ag: agonists of human GLP-1 receptor; Potency, µM (series often up to 45.6 µM), for the others: top-dose activation, hits mostly activators; 0.007% of 380,000 active; HEK293 GLP-1R CRE-luciferase, luminescence, 4-6 h; cells express a hypersensitive GLP-1R form; P43220; note: % of control where 0% means no effect
HepG2 viability: HepG2 cytotoxicity, counter-screen for TGF-b inhibitors. HepG2 CAGA-GFP viability, ATP luminescence, 18 h. Potency, µM (doses to about 46.1 µM), for inactives: at the top dose activity change, negative = cytotoxicity, most hits filed as cytotoxic. 0.76% of 410,000 active. AID 588856
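CellTiter-Glo luminescence gave cytotoxicity after 18 hours at 37 degrees C. The cells were HepG2 CAGA-GFP in 1% FBS DMEM, stimulated with 500 pg/mL TGF-beta after compound addition. %Activity was normalised to no-cell wells (complete cell-killing) and DMSO (no toxicity), and curves were fitted and classified.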
* marks the source's active call; other numbers are inactive results; i = inactive; ? = inconclusive; nt = no result shown; [ ] = remark or other dose. Calls come from the whole dose curve; as a rule, active = well fitted curve in the direction sought with a large enough effect; inconclusive = small, poorly fitted or top-dose-only effect, or another doubt; inactive = no such curve, though single readings can be large; an effect the other way counts as inactive or inconclusive. Potency is the fitted concentration of half-maximal effect.

SMILES	TGFb SMAD3 inh	GLP1R inv ag	ATXN viability	ATXN2 expr inh	GLP1R ag	HepG2 viability
Cc1cc(C)c(Cc2c(C)nc3c(C(=O)NCc4ccco4)cnn3c2C)c(C)c1	-14%	?	20µM*	14µM*	0%	-93%
CCCC(=O)Nc1ccc(O)c(C(C)=O)c1	nt	nt	i	8%	nt	nt
CCN1CCCC1CN (stereo not drawn)	nt	nt	i	2%	nt	nt
CC(NNC(=S)N1CCN(c2ccccn2)CC1)c1nccc2ccccc12 (stereo not drawn)	?	-22%	11µM*	?	-1%	-12%
CC(=O)NC(c1cc(Cl)c2cccnc2c1O)C1CC1 (stereo not drawn)	1.6µM*	nt	3.2µM*	8.9µM*	10%	-60%
CCN1C(=O)S/C(=C/c2ccc(Sc3nc4ccccc4[nH]3)o2)C1=O	13µM*	76%	?	?	-4%	-45%
COc1cc(OC)cc(-c2c(-c3ccc(F)cc3)c3cc(Br)ccc3n2C)c1	-1%	7.9µM*	i	-4%	-3%	-1%
C[C@@H]1CN(Cc2ccc3c(c2)CN(C(=O)CN2CCOc4ccccc4C2)CCO3)C[C@H](C)O1	nt	nt	i	nt	nt	nt
O=C(Nc1ccc2c(c1)OCCO2)C(C1CC1)n1c(=O)c(-c2cc3ccccc3[nH]2)nc2ccccc21 (stereo not drawn)	nt	11µM*	nt	nt	nt	nt
Cc1c(N=C2SCC(=O)N2/N=C\c2ccc(Br)cc2)c(=O)n(-c2ccccc2)n1C	-2%	8.9µM*	i	-24%	0%	-7%
CCCCCCCN(CC)CCCC(O)c1ccc(NS(C)(=O)=O)cc1 (stereo not drawn)	nt	nt	i	?	8%	nt
CCCOC(=O)c1ccc(OCC(O)CN2CCN(C(=O)c3ccccc3)CC2)cc1 (stereo not drawn)	42%	-11%	i	5%	-2%	10%
COc1cc(/C(C)=N/NC(=S)NC(C)C)cc(OC)c1OC	10µM*	?	i	4%	24%	-37%
CC(Oc1ccccc1)C(=O)NCC1Cc2cc(F)cc(-c3ccccn3)c2O1 (stereo not drawn)	nt	nt	i	nt	nt	nt
CC1CCN(C(=S)NC(=O)c2ccccc2)CC1	7%	?	?	5%	-7%	7%
Cc1ccc(NC(=O)C(OC(=O)c2ccc(NC(N)=O)cc2)c2ccccc2)cc1Cl (stereo not drawn)	?	?	i	26%	12%	13µM*
Fc1ccc(CN2CCc3nc(N4CCN(c5ccccc5F)CC4)ncc3C2)c(F)c1	?	-1%	i	-13%	nt	-9%
Cc1ccc(C)c(C(=O)CCC(=O)NCc2ccc(Cl)cc2)c1	8%	10µM*	i	-2%	3%	0%
CN(C)CCOc1ccc2c(c1)C(=O)C(=Cc1ncc([N+](=O)[O-])n1C)C2	1.4µM*	?	?	nt	-5%	-80%
C#CCOCCOCCOCCNc1nc(N2CCN(C(=O)CCCCCCCCCCNC(=O)[C@H]([C@@H](C)CC)n3cc(CCCCN=C(N)N)nn3)CC2)nc(N2CCN(C(=O)CCCCCCCCCCNC(=O)[C@H](CCCCN)n3cc(C)nn3)CC2)n1	16µM*	?	20µM*	25µM*	-6%	11µM*
C=C1CCN(C(C)C(=O)OCc2ccc(C)cc2)S(=O)(=O)c2ccccc21 (stereo not drawn)	2%	nt	nt	nt	nt	-28%
CC(C)(C)C(=O)Oc1ccc(S(=O)(=O)Nc2ccccc2C(=O)NCC(=O)O)cc1	nt	nt	i	-4%	-1%	nt
Cc1ccc2c(c1)C(=O)N1[C@H]3c4cc(Br)ccc4OC[C@@H]3[C@H](c3ccccc3)[C@]1(C)C(=O)N2	-20%	5%	i	-8%	-6%	-20%
COc1ccc(OC)c(NC(=O)CSc2c3c(nc4cc(Cl)ccc24)CCCC3)c1	10µM*	5%	nt	nt	nt	-46%
O=C(C[C@H]1C/C=C\C[C@H](NC(=O)OCC2c3ccccc3-c3ccccc32)C(=O)OC[C@H](Cc2ccccc2)NC1=O)N[C@H](CO)Cc1ccccc1	?	-21%	?	?	8%	13µM*
SMILES	TGFb SMAD3 inh	GLP1R inv ag	ATXN viability	ATXN2 expr inh	GLP1R ag	HepG2 viability
COc1cc(/C=C2\SC(=S)N(NC(=O)c3cccnc3)C2=O)ccc1O	-9%	9%	32µM*	nt	0%	-10%
CCOC(=O)c1ccc(Nc2cc(C)nc(C)c2C(=O)OCC)cc1	-5%	?	i	-22%	13%	-32%
CCCNC(=O)C1(C)CCN1C(=O)c1ccccc1CCc1ccccc1 (stereo not drawn)	?	-5%	i	-10%	5%	-50%
Cn1nnc2c(N3CCN(c4ccc(F)cc4)CC3)ncnc21	13%	30%	nt	nt	nt	-1%
Cc1cccc(Nc2nc3c(s2)CCCC3)c1	?	?	i	124%	4%	-35%
CC1CCN(C(=S)NC(=O)c2ccc(C(C)(C)C)cc2)CC1	-1%	8.9µM*	i	7%	12%	-22%
Fc1ccc(C(c2nnnn2CCc2ccccc2)N2CCCc3ccccc32)cc1 (stereo not drawn)	1%	2.8µM*	i	-15%	-4%	-15%
CC(O)CNCc1ccc(-c2ccccc2)cc1 (stereo not drawn)	10%	0%	i	-21%	2%	-11%
Nc1cc2nc3ccccc3oc-2cc1=O	?	-8%	?	-15%	9%	4.5µM*
CC1=NN(c2nc3ccccc3[nH]2)C(=O)C1Cc1ccccc1 (stereo not drawn)	?	?	?	10µM*	-1%	15%
COc1ccc(C(=O)c2ccc(N3CCOCC3)c([N+](=O)[O-])c2)cc1	-8%	-22%	?	-32%	14%	-13%
COc1ccc2c(c1)[nH]c1c(=O)n(/N=C/C3C(C)C=C(C)CC3C)c(=O)[nH]c12 (stereo not drawn)	-23%	-21%	i	?	7%	-28%
O=C(NC(=S)N1CCN(c2ccc(Cl)cc2[N+](=O)[O-])CC1)c1cccs1	?	10µM*	nt	?	-22%	-25%
Cc1ccc(C(CNC(=O)Nc2ccc(Cl)cc2)N2CCN(C)CC2)cc1 (stereo not drawn)	-2%	8.9µM*	i	-16%	-6%	-19%
C=CCn1c(SCC(=O)Nc2cc3oc4ccccc4c3cc2OC)nnc1-c1cnccn1	-2%	1%	i	-19%	7%	-25%
O=Cc1ccc(N2CCCC2)c([N+](=O)[O-])c1	?	-1%	i	-25%[11.3 µM]	11%	-3%
O=C(Nc1ccc(Cl)cc1)C1CCN(S(=O)(=O)c2ccc(Br)s2)CC1	13µM*	?	?	0%	nt	-40%
O=C(NCc1ccncc1)C12C[C@H]3C[C@@H](C1)CC(c1ccc(Cl)cc1)(C3)C2	nt	nt	nt	-4%	nt	nt
CC(=O)OCC(=O)Nc1cc(C#N)cc(NC(=O)COC(C)=O)c1Cl	nt	nt	i	8%	5%	nt
CCCCOC(=O)C1CN(c2ccccc2)N=C1C(C)=O (stereo not drawn)	-12%	?	i	0%	12%	-169%
OCCNC(=S)NCCc1ccccc1	7%	2%	i	15%	-3%	2%

High-throughput results from PubChem BioAssay.
